# Results filed as inconclusive are left out. A number with no mark means an inactive call. Calls follow the shape of the dose curve; as a rule, active = well fitted inhibition curve with a large enough effect; inconclusive = small, poorly fitted or top-dose-only effect; inactive = flat fitted curve, though single readings scatter.
# Target: Calcium and integrin-binding protein 1 (Homo sapiens) (UniProt Q99828)
# Experiment: Primary qHTS for Identification of Calcium Integrin Binding Protein 1 (CIB1) Competitor (AID 1508620); also: top concentration of the series differs between compounds
# Settings: CIB1-GST / FITC-alphaIIb peptide fluorescence polarization; series mostly up to 114 µM; activity change, negative = inhibition: at the top concentration
# Outline: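 Fluorescence polarization competition: GST-tagged CIB1 (1 uM final) preincubated with compound 15 min at room temperature, then FITC-labelled alphaIIb peptide (100 nM final) added. After 15 min at room temperature, polarization read at Ex 480/Em 540.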
# % is scaled to controls: 0 for no effect and ±100 for the full control effect.
# Sequence of Calcium and integrin-binding protein 1 (Homo sapiens) (Q99828 whole entry, looked up): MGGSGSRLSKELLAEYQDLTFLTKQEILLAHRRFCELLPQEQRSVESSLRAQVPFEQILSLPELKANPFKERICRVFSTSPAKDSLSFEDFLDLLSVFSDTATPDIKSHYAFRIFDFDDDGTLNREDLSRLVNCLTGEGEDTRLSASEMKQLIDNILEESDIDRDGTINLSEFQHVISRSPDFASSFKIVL
row,SMILES,"activity change, negative = inhibition"
1,Cc1ccnc(NC(=S)N2CCC(Nc3cccc(C(F)(F)F)c3)CC2)c1,1.47%
2,O=C(O)c1ccc(-n2cccc2/C=C2\SC(=O)N(Cc3ccc(F)cc3)C2=O)cc1,5.21%
3,Cc1ccc(OCCn2c(CCNC(=O)c3ccc4ccccc4c3)nc3ccccc32)cc1,34.1%
4,Cc1ccc(NS(=O)(=O)c2ccc(N3CCCC3=O)cc2)cc1C,4.41%
5,OC(c1ccccc1)(c1ccccc1)c1cnc2ccccn12,-4.38%
6,CC(=O)Nc1ccc(CNc2ncnc3ccc(-c4c(C)noc4C)cc23)cc1,1.71%
7,CC(=O)NC(c1cc(Cl)c2ccccc2c1O)C1CC1 (stereo not given),-0.272%
8,NC(=O)C1CCN(c2nc(-c3ccc(N)cc3)cs2)CC1,-2.43%
9,CN(CC(=O)Nc1ccc(N2CCOCC2)cc1)Cc1cccc2ccccc12,1.24%
10,N#Cc1nc(Nc2ccc(C(F)(F)F)cc2)nc(NC2CCCC2)n1,-0.681%
11,Cc1noc(C)c1-c1ccc2ncnc(NCc3ccc(F)c(F)c3)c2c1,-2.03%
12,O=C(CNC(=O)c1ccncc1)OC(C(=O)Nc1cc(C(F)(F)F)ccc1Cl)c1ccccc1 (stereo not given),0.363%
13,Cc1cccc(-n2cnc3cc(C(=O)N4CCC(Br)CC4)ccc32)c1,-3.62%
14,CCOc1ccc(C(=O)Nc2ccc(-c3nc4ccccc4o3)cc2)cc1[N+](=O)[O-],9.93%
15,FC(F)(F)c1ccccc1-c1nc(NCc2ccc(-c3cccc(Cl)c3)cc2)c2ccccc2n1,4.02%
16,N#Cc1ccc(-c2ccc(CNc3ccc(N4CCOCC4)cc3)o2)cc1,-7.24%
17,Cc1c(P(=S)(c2ccccc2)c2ccccc2)c2ccccc2n1Cc1ccccc1,0.589%
18,O=C(Nc1ccc(Cl)c(Cl)c1)Nc1ccc(-c2ccncc2)s1,-0.361%
19,O=C(NCc1ccccc1)Nc1nnc(-c2ccncc2)s1,1.12%
20,O=C(O)c1ccc(O)c2ncc(-c3ccc(C(=O)N4CCNCC4)cc3)cc12,-2.37%

row,SMILES,"activity change, negative = inhibition"
1,CNc1oc(-c2cccc(-c3ccccc3)c2)nc1C#N,-12.9%
2,O=c1c2[nH]c3cc(Br)sc3c2cnn1Cc1ccccc1F,0.167%
3,Cn1nnnc1Sc1ncnc2scc(I)c12,-9.98%
4,COC(=O)c1ccc(N2CCN(S(=O)(=O)c3ccc4c(c3)CC(=O)N4)CC2)cc1,0.315%
5,CC(C)(C)OC(=O)NCCOCCOCCOCCn1ncc2c1CCCC2NC(=O)c1ccccn1 (stereo not given),-2.14%
6,O=C(Nc1ccc2ccccc2c1)Nc1nnc(-c2cccnc2)s1,1.17%
7,Cn1c2cc(C(=O)O)sc2c2cnn(Cc3ccccc3F)c(=O)c21,-1.69%
8,COc1ccc(C2c3c(ncn(CCN4CCOCC4)c3=N)Oc3ccc4ccccc4c32)cc1 (stereo not given),9.45%
9,Cc1cc(C)n2ncc(C(=O)Nc3ccc(Cl)c(Cl)c3)c2n1,6.27%
10,Cc1noc(C)c1-c1ccc2ncnc(NC(C)c3ccco3)c2c1 (stereo not given),-5.88%
11,COc1cnccc1-c1nc(Nc2ccc(F)c(F)c2)c2ccccc2n1,-16.2%
12,Cc1cn([C@H]2C[C@H](N[S+](=O)([O-])Cc3ccc([N+](=O)[O-])cc3)[C@@H](CO)O2)c(=O)[nH]c1=O,-2.79%
13,CC(=O)N1CCc2cc(-c3nc(NC(=O)Cc4ccc5c(c4)OCO5)sc3C)ccc21,30.5%
14,c1ccc(OCc2nnc3ccc(-c4ccccc4)nn23)cc1,-1.4%
15,CC(C)(C)OC(=O)N1CCN(c2ccc(NCc3cnc(-c4ccc(C#N)cc4)o3)cc2)CC1,-0.444%
16,Cn1nnnc1Sc1ncnc2scc(-c3ccc(Br)cc3)c12,2.39%
17,FC(F)(F)c1ccc(-c2nc(-c3nnc4n3CCCCC4)c(C(F)(F)F)o2)cc1,2.16%
18,CCOc1cc2c(cc1OCC)CN(C(=O)c1cc3sccc3n1Cc1ccccc1)CC2,4.43%
19,COc1ccc(C2Nc3ccccc3C(=O)N2Cc2ccc(C(F)(F)F)cc2)cc1COc1ccc(NC(C)=O)cc1 (stereo not given),1.78%
20,COc1cc(O)c(C(CC(=O)N2CCCC(COc3ccc(F)cc3)C2)c2ccc3c(c2)OCO3)c(OC)c1 (stereo not given),1.23% [at 228 µM]
